From PubChem
Most compounds without a hit are left out; they make up all but 11% or so of the library.
PNC inhibitor: perinucleolar compartment assembly inhibition; 3.1% of 140,000 active; activity change (PNC), negative = inhibition, % at 10 µM; PC3M PTB-GFP, PNC prevalence imaging, 16 h; hits give low values;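 active = readout at or below -70, meaning at least 70% loss of cells showing the perinucleolar compartment, a nuclear body marking cancer cells; inconclusive = readout between -30 and a set limit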;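 also: plate controls were DMSO wells for no effect and camptothecin positive control wells for full effect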
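Read-out is percentage of cells bearing a perinucleolar compartment, from automated 20x imaging of fixed, Hoechst-stained PC3M PTB-GFP cells. Cells were seeded 4 h, then exposed 16 h to compound (23 nl of library stock) in duplicate plates.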
ALDH1A1 block: blocks purified human ALDH1A1 activity; 7.3% of 220,000 active; AID 1030; P00352; Potency, µM (series often up to 75.3 µM), for the others: at the top dose activity, negative = inhibition, hits mostly inhibitors; Purified ALDH1A1, NADH fluorescence, propionaldehyde substrate;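 also: potency is read from the fitted curve at half-maximal effect; plate controls were no enzyme wells and a reference inhibitor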
HPGD inh: inhibitors of human 15-hydroxyprostaglandin dehydrogenase (HPGD) | P15428 | purified HPGD, NADH fluorescence kinetic, PGE2 substrate | Potency, µM, without a hit: top-dose activity change, negative = inhibition, hits mostly inhibitors | 4.3% of 150,000 active; also: potency is read from the fitted curve at half-maximal effect
Target sequence (P15428 whole entry, looked up): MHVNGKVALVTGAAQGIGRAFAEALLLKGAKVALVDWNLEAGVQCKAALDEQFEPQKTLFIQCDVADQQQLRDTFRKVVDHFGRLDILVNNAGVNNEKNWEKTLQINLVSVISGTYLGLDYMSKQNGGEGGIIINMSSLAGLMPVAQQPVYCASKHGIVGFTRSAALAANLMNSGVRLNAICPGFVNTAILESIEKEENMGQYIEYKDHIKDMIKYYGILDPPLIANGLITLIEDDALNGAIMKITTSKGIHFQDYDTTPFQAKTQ
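20 nM HPGD preincubated 15 min at room temperature with compound in 50 mM Tris-HCl pH 8, 0.01% Tween 20. Started with 1 mM NAD+ and 30 uM prostaglandin E2; NADH fluorescence (360/450 nm) read 5 times over 30-s intervals, last minus first.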
* = called active by the depositor; ? = inconclusive; . = not tested or not shown; [ ] = another dose, or the depositor's remark. Unless noted, calls follow the shape of the dose curve; as a rule, active = well fitted inhibition curve with a large enough effect (not every such curve was filed as active); inconclusive = small, poorly fitted or top-dose-only effect, or another doubt; inactive = no such curve, though single readings can be large or run the other way. Unless noted, % is scaled to controls: 0 for no effect and ±100 for the full control effect.

SMILES	PNC inhibitor	ALDH1A1 block	HPGD inh
CCOC(=O)CSc1nc(-c2ccc(OC)cc2)ns1	?	25µM*	35µM*
Cc1cc2cc(CNC(=O)CC(C)C)ccc2n1C	35	1%	2.2µM*
CCOc1ccccc1NC(=O)COC(=O)CNS(=O)(=O)c1ccc(C)cc1	-116*	-9%	-8%
COc1ccccc1N1CCN(Cc2cccc(OC)c2OC)CC1	9	2%	4%
CC(C)n1nnnc1-c1ccc(Cl)cc1	.	-5%	.
Nc1nc(NCc2ccco2)nc(N2CCCCC2)c1[N+](=O)[O-]	3	4µM*	-5%
O=C(c1ccco1)n1nc(-c2ccccc2)nc1SCc1ccccc1	-10	1%	18µM*
Cc1ccc(NC(=S)NCC2CCN(C(C)c3ccccc3)C2)cc1C (configuration not stated)	.	4%	.
O=C(C1CCOCC1)N1CCC(CO)(CCc2ccccc2)CC1	.	2%	.
C/C(=C\C(=O)c1ccc(F)cc1)Nc1ccc(N2CCOCC2)cc1	-12	?	-17%
COC(=O)c1cc(=O)n(Cc2ccc3c(c2)OCO3)c(=Nc2ccccc2)s1	-18	0.63µM*	-21%
Cc1ccc(C)n1-c1sc2c(c1C#N)CCCC2	-100*	-5%	-16%
COc1ccc(CN2C(=O)c3ccccc3C2C(=O)NC2CCC(C)CC2)c(OC)c1 (configuration not stated)	.	-7%	.
CC(=O)OC[C@@H]1O[C@@H](O/N=C2/C[C@@H](O)[C@@H](O)[C@@H]3[C@@H]4C(=O)N([C@@H](C)c5ccccc5)C(=O)[C@H]4CC[C@H]23)[C@H](OC(C)=O)[C@H](OC(C)=O)[C@@H]1OC(C)=O	.	6%[13.5 µM]	.
CCOc1ccc(CCNC(=O)CSc2nnnn2C)cc1OCC	.	0%	.
Cc1cnc(C(=O)Nc2ccc(-n3cnnn3)cc2)cn1	38	2%	-23%
O=S(=O)(c1ccccc1)c1nc(-c2ccccc2)oc1N1CCOCC1	.	3.5µM*	.
O=C(Nc1cnn(Cc2ccc(Cl)cc2)c1)c1ccc([N+](=O)[O-])cc1	?	5%	-13%
Cn1c(SCC(=O)NC2CCCCC2)nnc1-c1cc2cc(Cl)ccc2o1	8	16%	?
CC1CCc2c(sc3ncn(CC(=O)N4CCCCC4)c(=O)c23)C1 (configuration not stated)	.	-6%	.
S=C1NC(C23CC4CC(CC(C4)C2)C3)=CC(c2ccc3c(c2)OCO3)N1 (configuration not stated)	.	2.5µM*	.
CCN1C(=O)S/C(=C\c2ccc(N3CCOCC3)cc2C)C1=O	-29	-15%	.
CCc1nnc(NC(=O)C2(C)COC(c3ccc(OC)cc3)OC2)s1 (configuration not stated)	.	2%	.
O=C(CSc1nnc(-c2cccs2)n1-c1ccccc1)N1CCOCC1	3	?	-3%
O=C(Nc1cccc(O)c1)N1CCOCC1	-100*	-3%	-9%
SMILES	PNC inhibitor	ALDH1A1 block	HPGD inh
Fc1ccc(-c2cc(C(F)(F)F)nc(NCc3cccs3)n2)cc1	-113*	?	-29%
CC(C)C(OC(=O)c1cccs1)C(=O)NCc1ccc2c(c1)OCO2 (configuration not stated)	.	-12%	.
S=c1[nH]c(-c2ccccc2)cs1	.	3.5µM*	.
COc1ccc2c(c1)CCN(C(=O)CCl)C2C1C(=O)CCCC1=O (configuration not stated)	11	22µM*	-5%
COc1cc(OC)c(NC(C)C(=O)N2CCCC2)cc1Cl (configuration not stated)	.	-3%	.
O=C(Nc1ccc(N2CCN(C(=O)c3ccccc3)CC2)cc1)c1ccc([N+](=O)[O-])o1	.	11µM*	.
Nn1c(SCC(=O)Nc2ccc3c(c2)OCO3)nnc1-c1cccc(Cl)c1	10	3%	-6%
COc1ccc(-n2nnc3c(SCC(=O)Nc4ccc5c(c4)OCCO5)ncnc32)cc1	-83*	?	-18%
COc1ccc(-c2csc(N3CCN(C(=O)c4ccccc4)CC3)n2)cc1	4	?	-14%
COc1ccc(-n2nnc3c(=O)n(Cc4cc(C)ccc4C)cnc32)cc1	-4	6%	-24%
Cc1nc2cncnc2n(Cc2ccccc2)c1=O	.	14%	.
COc1ccc(C(CNC(=O)c2ccc(S(=O)(=O)N(C)C)cc2)N2CCCC2)cc1 (configuration not stated)	.	4.5µM*	.
C=CC[C@@H]1C=C[C@H](ON=C(C)C)[C@H](CO)O1	.	7%[13.5 µM]	.
Cc1ccc(N2C(=O)C(Cl)=C(N3CCOCC3)C2=O)cc1Cl	28	-5%	-12%
NC(=O)Cn1c(=O)n(Cc2ccco2)c(=O)c2c3c(sc21)CCCCC3	-20	11µM*	-18%
O=C(CN1CCOCC1)Nc1ccccc1Sc1ccc(Cl)cc1	-18	-2%	-1%
CCOC(=O)c1cc(C#N)c(Oc2ccccc2OC)nc1-c1ccccc1	59	-2%	-22%
C/C(CC(=O)NCc1ccco1)=N\NC(=O)Cc1cccc2ccccc12	15	13µM*	-11%
CCN(C(=O)CN1CC(C)OC(C)C1)c1c(N)n(Cc2ccccc2)c(=O)[nH]c1=O (configuration not stated)	.	2%	.
COc1ccc(-c2csc3ncn(CC(=O)N4CCOCC4)c(=O)c23)cc1	.	-11%	.
COc1ccc(C(=O)N2CCC3(CCCN(c4ccccc4)C3)CC2)cc1	.	?	-7%
O=C(CCc1ccccc1)Nc1ccc2c(c1)OCCO2	-15	-8%	-17%
Cc1ccc(/C=C/C(=O)O)cc1S(=O)(=O)NCCCO	3	-7%	4%
COc1ccc(C(=O)OCC(=O)Nc2cc(S(=O)(=O)N3CCOCC3)ccc2N2CCCC2)cc1	.	-7%	.
O=C(O)Cn1nnnc1SCC(=O)Nc1ccc(F)cc1F	.	1%	.
SMILES	PNC inhibitor	ALDH1A1 block	HPGD inh
CCCCCn1c(=O)[nH]c2cc(C(=O)N3CCN(CC)CC3)ccc2c1=O	31	?	-12%
O=C(OC(C(=O)NCc1ccc2c(c1)OCO2)c1ccc(Cl)cc1)c1ccco1 (configuration not stated)	-4	14µM*	28µM*
Cc1ccc(-c2csc(NC(=O)c3ccc4c(=O)n5c(nc4c3)CCCCC5)n2)cc1	38	16%	.
COc1cc(OC)cc(C(=O)Nc2ccc(S(=O)(=O)Nc3cc(C)nc(C)n3)cc2)c1	4	5µM*	-28%
CC1CCCC(C)N1C(=O)CSc1nc2ccccc2s1 (configuration not stated)	35	22µM*	2.2µM*
FC(F)(F)c1ccccc1-c1nc(N2CCNCC2)c2ccccc2n1	.	?	-12%
CN(C)/C=C/C(=O)/C=C/c1cn(-c2ncc(C(F)(F)F)cc2Cl)c2ccccc12	?	-5%	14µM*
CN(Cc1ccco1)S(=O)(=O)c1ccc2c(c1)CCN2C(=O)CCC(=O)O	30	10%	14µM*
Cc1nn(C)c(Oc2cccc(C(F)(F)F)c2)c1C=O	.	7%	.
CN1C2CCC1/C(=C/c1cccn1C)C(=O)/C2=C\c1cccn1C	17	4%	28µM*
CC1(C)[C@@H]2CC[C@]1(CC(=O)O)[C@H](Cl)C2	.	-4%[13.5 µM]	-15%
CCCC(=O)Nc1ncnc2c1ncn2C1OC2COP(=O)(O)OC2C1OC(=O)CCC (configuration not stated)	.	5%	-18%
COc1ccc2c(c1)Cc1cc(N=[N+]([O-])c3ccc4c(c3)Cc3cc(OC)ccc3-4)ccc1-2	.	?	-11%
COC(=O)N1CCC2(CC1)CN(C(=O)Nc1cccc(C#N)c1)C2	.	-11%	-25%
COc1ccc(OC)c(NC(=O)CSc2ncccc2C(=O)O)c1	?	?	13µM*
COC(=O)c1ccc(Oc2c(Cl)cccc2[N+](=O)[O-])cc1	?	4%	-17%
CCOC(=O)Nc1ccc2c(CN3C(=O)NC(CC)(CC)C3=O)cc(=O)oc2c1	2	?	?
